Rows were chosen to be rich in hits. Some 12% of all compounds tested hit in one or more screens of this group.
Sm TGR inh – qHTS Assay for the Inhibitors of Schistosoma Mansoni Peroxiredoxins; purified TGR, DTNB reduction, TNB absorbance 405 nm; 360,000 compounds, 3% hits; Potency, µM (top dose mostly 114 µM), for the others: top-dose activity change, negative = inhibition, most hits filed as inhibitors; Schistosoma mansoni thioredoxin glutathione reductase (TGR), Q962Y6; also: % is scaled to controls: 0 for no effect and ±100 for the full control effect; nearly all actives have a fitted effect of over 60% in size
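Kinetic colorimetric format: TGR-catalysed, NADPH-driven DTNB reduction monitored via TNB absorbance. Enzyme dispensed at 20 nM; compound exposure 15 min at room temperature before reaction start.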
AmpC inh detg – qHTS Inhibitors of AmpC Beta-Lactamase (assay with detergent); P00811; AmpC hydrolysis of nitrocefin, absorbance 480 nm, 0.01% Triton; Potency, µM (series often up to 114 µM), for the others: top-dose activity change, negative = inhibition, usual class: inhibitors; 370,000 compounds, 0.041% hits; AID 485294, 2010;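 also: 0% = no-compound wells and -100% = no-enzyme wells; nearly all actives have a fitted effect of over 25% in size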
Target sequence (P00811 whole entry, looked up): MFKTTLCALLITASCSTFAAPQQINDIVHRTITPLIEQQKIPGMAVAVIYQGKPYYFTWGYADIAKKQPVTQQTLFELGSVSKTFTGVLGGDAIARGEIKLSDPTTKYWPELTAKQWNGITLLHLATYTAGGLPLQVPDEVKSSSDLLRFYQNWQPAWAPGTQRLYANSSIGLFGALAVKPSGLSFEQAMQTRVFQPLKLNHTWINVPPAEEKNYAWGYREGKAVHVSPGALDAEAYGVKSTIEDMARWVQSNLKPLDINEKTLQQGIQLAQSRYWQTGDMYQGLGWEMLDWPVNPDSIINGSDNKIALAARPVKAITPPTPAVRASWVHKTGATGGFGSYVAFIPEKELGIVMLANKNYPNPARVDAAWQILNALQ
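AmpC (5.3 nM in the dispensed reagent) in 20 mM phosphate pH 7.0 with 0.01% (detergent screen) or 0.0001% Triton X-100 was preincubated with compounds for 15 min at room temperature. Nitrocefin was then added from an 800 uM solution, and hydrolysis was followed at 480 nm.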
SARS PLpro yeast – qHTS of Yeast-based Assay for SARS-CoV PLP; AID 485353, 2010; S. cerevisiae expressing SARS-CoV PLpro, growth rescue; Potency, µM (doses to about 32.9 µM), for the others: top-dose activity, positive = growth rescue, most hits filed as activators; 330,000 compounds, 0.19% hits; calls by dose curve; also: 0% is about no effect; nearly all actives have a fitted effect of over 55% in size
AmpC no deterg – qHTS Inhibitors of AmpC Beta-Lactamase (assay without detergent). P00811. AmpC nitrocefin hydrolysis, absorbance 480 nm, 0.0001% Triton. Potency, µM (highest dose often 57.1 µM), inactives show at the highest dose activity change, negative = inhibition, most hits filed as inhibitors. 330,000 compounds, 0.52% hits. AID 485341, 2010;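 also: plate controls were no compound for no effect and no enzyme for full effect; nearly all actives have a fitted effect of over 20% in size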
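AmpC (5.3 nM in the dispensed reagent) in 20 mM phosphate pH 7.0 with 0.01% (detergent screen) or 0.0001% Triton X-100 was preincubated with compounds for 15 min at room temperature. Nitrocefin was then added from an 800 uM solution, and hydrolysis was followed at 480 nm.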
Pf growth 48h – Primary qHTS for delayed death inhibitors of the malarial parasite plastid, 48 hour incubation | 310,000 compounds, 5.9% hits | Potency, µM (titrated, usually from 28.7 µM), for inactives: at the highest dose activity change, negative = inhibition, usual class: inhibitors | AID 504832, 2011 | P. falciparum luciferase growth in erythrocytes, 48 h; also: % is scaled to controls: 0 for no effect and ±100 for the full control effect
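In quantitative HTS format, infected erythrocytes bearing luciferase-reporter parasites were treated for a single generation at 37 C. Luminescence after adding detection reagent served as the growth measure.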
Pf growth 96h – Primary qHTS for delayed death inhibitors of the malarial parasite plastid, 96 hour incubation | 320,000 compounds, 6.9% hits | P. falciparum luciferase reporter growth, 96 h | Potency, µM (titrated, usually from 28.7 µM), without a hit: at the highest dose activity change, negative = inhibition, most hits filed as inhibitors; also: % is scaled to controls: 0 for no effect and ±100 for the full control effect
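Compounds incubated with erythrocytes infected by luciferase-expressing P. falciparum (2% hematocrit, 0.05% parasitemia final) for 96 hours, 37 C in 5% CO2. Growth inhibition scored as decreased luciferase luminescence.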
Numbers without * were called inactive; ? = inconclusive; / = not tested or not shown; ! = not active in a repeat; [ ] = remark or other dose. Unless noted, calls follow the shape of the dose curve; as a rule, active = well fitted curve in the direction sought with a large enough effect; inconclusive = small, poorly fitted or top-dose-only effect, or another doubt; inactive = no such curve, though single readings can be large; an effect the other way counts as inactive or inconclusive. Potency is read from the fitted curve at half-maximal effect.

SMILES	Sm TGR inh	AmpC inh detg	SARS PLpro yeast	AmpC no deterg	Pf growth 48h	Pf growth 96h
COc1ccc2c(c1)Cc1sc(NC(=O)c3cccc(F)c3)nc1-2	-22.9%	-8.1%	/	/	/	/
C=CCn1c(SCC(=O)c2ccc(CNC(C)=O)o2)nc2ccccc2c1=O	?	-0.8%	16.0%	39.6%	/	14.7µM*
COc1ccc2c(c1OC)C(=O)O[C@H]2[C@@H]1c2cc3c(cc2CCN1C)OCO3	-8.8%	?	/	-12.0%	-20.8%	15.1µM*!
CCN(CC)S(=O)(=O)c1ccc(N2CCOCC2)c(NC(=O)Cc2ccc(Cl)cc2)c1	-9.1%	-5.5%	15.4%	39.4%	11.7µM*	11.7µM*
Cc1cccc(N(CC(=O)Nc2ccccc2-c2ccccc2)S(=O)(=O)c2ccccc2)c1C	23.0%	1.4%	8.3%	-22.8%	8.28µM*	7.6%
CC(C)c1ccc(NC2CCCN(C(=O)c3cc(C(C)C)nc(N)n3)C2)cc1 (centres undefined)	-20.3%	-14.5%	-3.9%	59.0%	13.6%	14.7µM*
O=C(CSCc1c(F)cccc1Cl)Nc1ccccc1C(=O)N1CCOCC1	2.7%	4.2%	0.4%	-1.4%	7.3%	0.0%
Cc1ccc(-n2ccn(CC(=O)c3ccc(F)cc3)c(=O)c2=O)cc1C	-23.0%	-8.1%	/	/	/	/
O=C(CCN1CCCCC1)N/N=C/c1c[nH]c2ccccc12	-0.8%	-4.0%	1.2%	-6.8%	6.0%	17.2%
O=C(COc1coc(CN2CCc3ccccc3C2)cc1=O)Nc1cccc(Cl)c1	-1.5%	-8.6%	3.5%	-1.5%	2.2%	?
COc1ccc(C)cc1NC(=O)Nc1ccccc1OCc1cc(=O)n2ccccc2n1	0.1%	2.0%	/	/	/	/
Cc1cc2oc(=O)cc(CN3CCN(S(=O)(=O)c4cccs4)CC3)c2cc1C	4.9%	?	7.2%	-16.2%	?	7.38µM*
COc1ccc(CCn2c(C3CCCCC3)nc3c(c(=O)c4ccccc4n3C)c2=O)cc1OC	0.0%	4.4%	5.7%	-1.2%	3.29µM*	4.65µM*
CCN(CC)Cc1c[nH]c2ccccc12	?	-12.5%	-25.7%	-32.6%	?	8.28µM*
O=C(CNC(=O)c1ccco1)OCc1ccc(Cl)cc1	-3.5%	-3.0%	-7.5%	-4.2%	11.4%	/
Cc1ccc(S(=O)(=O)CCC(=O)Nc2ccc(S(=O)(=O)N(C)C)cc2)cc1	?	-10.2%	0.7%	-12.5%	-29.7%	?
O=C(Nc1ccccn1)c1cccc(S(=O)(=O)N2CCCc3ccccc32)c1	-0.3%	?	-3.7%	-34.3%	7.38µM*	10.4µM*
Clc1ccc(NCc2nc3ccccc3n2CCOc2ccccc2)cc1	6.0%	8.8%	/	/	/	/
COc1ccccc1OCC(=O)Nc1ccc(N2CCOCC2)cc1N1CCOCC1	-3.6%	-0.5%	6.9%	95.7%	1.5%	?
CC(C)C(=O)NC(c1ccc(Cl)cc1Cl)c1ccc2cccnc2c1O (centres undefined)	?	-17.9%	?	-22.6%	?	?
COC(=O)c1ccc(COc2ccc(-c3nnn(CC(N)=O)n3)cc2)cc1	17.4%	3.2%	-0.7%	-13.4%	27.0%	?
COc1cc(CNCCCN2CCOCC2)ccc1OCC(=O)Nc1cccc(C(F)(F)F)c1	-18.2%	-8.8%	-7.0%	57.1%	1.85µM*	?
CC(C)(C)c1ccc(OCC(=O)NCC2(N3CCOCC3)CCCCC2)cc1	-1.3%	7.4%	/	/	/	/
C[C@H](NC(=O)c1nc[nH]c1C(=O)NCCCCCNC(=O)OC(C)(C)C)C(=O)OCc1ccccc1	3.0%	4.3%	-0.7%	124.6%	47.2%	0.0%
COc1cc(NC(=O)C2CCC(CNc3c(N4CCCCC4)c(=O)c3=O)CC2)cc(OC)c1 (centres undefined)	3.5%	?	0.9%	50.1µM*	11.7µM*	5.1%
SMILES	Sm TGR inh	AmpC inh detg	SARS PLpro yeast	AmpC no deterg	Pf growth 48h	Pf growth 96h
Cc1ccc(NC(=O)CN2C(=O)N/C(=C/c3ccco3)C2=O)cc1	50.1µM*	-21.7%	-5.4%	?	60.8%	34.8%
CC(C)(O)C#Cc1ccc(CN2CCN(Cc3ccsc3)C(CCO)C2)s1 (centres undefined)	-1.7%	0.5%	-0.3%	-7.0%	-4.5%	8.28µM*
CCOC(=O)[C@H](CCc1ccccc1)N[C@@H](C)C(=O)N1C(=O)N(C)C[C@H]1C(=O)O	/	/	/	/	-14.0%	10.5%
CCOc1ccc2[nH]c3c(NCCc4ccc(OC)c(OC)c4)ncnc3c2c1	-3.3%	3.5%	0.8%	71.1%	4.65µM*	3.7µM*
O=C(NCc1ccccn1)Nc1ccccc1Cl	-16.4%	0.9%	-3.7%	0.8%	34.6%	-2.3%
COc1ccc(-n2nc3c(c2NC(=O)COc2cccc(OC)c2)CS(=O)(=O)C3)cc1	31.6µM*	?	-0.5%	-41.1%	-1.0%	-15.1%
Cn1cc(CCCC(=O)NCc2ccc(F)cc2)c2ccccc21	?	-1.3%	-3.0%	-9.5%	?	2.08µM*
Cc1[nH]c2ccccc2c1C(=O)CN1CCCCC1C (centres undefined)	-5.4%	8.3%	8.3%	-8.1%	-5.0%	14.7µM*
CC1CCN(S(=O)(=O)c2ccc3c(c2)N(CC(=O)NC(C)c2ccccc2)C(=O)CS3)CC1 (centres undefined)	-1.8%	-9.1%	/	/	/	/
CC1=C(C(=O)OC(C)C)C(c2cn(-c3ccccc3)nc2-c2cccs2)NC(=O)N1 (centres undefined)	-1.9%	-10.6%	-13.6%	-26.1%	?	?
Cc1ccc(C)c(OCCCCCn2ccnc2)c1	-26.0%	-3.3%	-0.9%	?	14.7µM*	11.7µM*
CCS(=O)(=O)c1ncc(Cl)c(C(=O)NCc2ccc(OC)cc2)n1	10µM*	8.4%	/	/	/	/
CCN(CC)c1cccc(OCC(=O)N2c3ccccc3CC2C)c1 (centres undefined)	-1.2%	-11.4%	7.0%[6.58 µM]	-14.4%	9.28µM*	?
Cc1ccc(C(=O)COC(=O)c2cccc(NC(=O)c3ccc(Cl)cc3Cl)c2)cc1	3.2%	12.8%	/	/	/	/
C[C@@]12C=CC(=O)C=C1CCC1C3CC(O)[C@@](O)(C(=O)CO)[C@]3(C)CC(O)[C@]12F (some centres undefined)	/	/	/	/	-6.7%	9.3%
